Data published in PubChem BioAssay.
The source made the active and inactive calls.

Columns and labels:
[1] = system: Human papillomavirus type 1a protein E7 (residues 44-93); assay: small molecules binding HPV E7 44-93 – biochemical, small-molecule microarray, residues 44-93, 635 nm fluorescence, primary screen (AID 1108); conditions: fluorescence 635 nm, higher = more signal;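 note: E7 fragment applied at 1 µg/mL in TBST for 1 h at 4 C; score combines spot fluorescence with its signal to noise ratio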
[2] = hepatitis C replication reporter changes, two-sided – Huh7 cells, luciferase reporter, HCV replication inhibitor project, primary screen (AID 1109); conditions: Huh7 HCV replicon luciferase reporter, 48 h; higher = more signal;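 note: huh7 hepatoma cells harbouring a luciferase neomycin HCV replicon reporter; luciferase luminescence as measure of HCV replicon replication; test concentration not given here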
[3] = biological target: Left-right determination factor 2 (Homo sapiens) (UniProt O00292); assay: small molecules binding LEFTY2 protein – biochemical, small-molecule microarray, 635 nm fluorescence scan, primary screen (AID 1110); conditions: higher = more signal
[4] = biological target: Calmodulin-1 (Homo sapiens) (UniProt P0DP23); assay: small molecules binding calmodulin-1 with EGTA – biochemical, small-molecule microarray, Cy5-labelled CALM1, profiling panel (AID 1111); conditions: Cy5-CALM1 binding fluorescence, higher = more signal;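 note: labelled calmodulin applied in Tris saline Tween buffer holding calcium plus EGTA and DTT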
[5] = biological target: Calmodulin-1 (Homo sapiens) (UniProt P0DP23); assay: small molecules binding Ca-loaded calmodulin-1 – biochemical, small-molecule microarray, Cy5-labelled CALM1, plus calcium, artefact control for SMM control-protein annotation, profiling panel (AID 1112); conditions: Cy5-CALM1 binding fluorescence, higher = more signal;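 note: score merges spot fluorescence with signal to noise from triplicate slides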
[6] = probe aWnt5a binding to arrayed compounds – biochemical, biotinylated probe, 635/667 nm fluorescence, primary screen (AID 1113); conditions: small-molecule microarray, higher = more signal;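 note: score merges 667 nm fluorescence intensity with signal-to-noise per printed feature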
[7] = probe aShh binding to arrayed compounds – biochemical, biotinylated probe, 635/667 nm fluorescence, primary screen (AID 1114); conditions: small-molecule microarray, higher = more signal;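 note: probe is biotin-labelled aShh protein from a stem cell growth factor screen; measures binding of labelled protein to compounds printed on the slide; score merges feature fluorescence at 667 nm with signal-to-noise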
[8] = probe aNog binding to arrayed compounds – biochemical, biotinylated probe, 635/667 nm fluorescence, primary screen (AID 1115); conditions: small-molecule microarray, higher = more signal;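 note: probe is biotinylated aNog protein used at 0.15 µg/mL for 1 h at 4 C; z-score combines 667 nm fluorescence of each spot with its signal to noise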
[9] = biological target: Torsin-1A-interacting protein 1 (Homo sapiens) (UniProt Q5JTV8); assay: compound microarray binding of lysate hLAP1 – cell lysate, small-molecule microarray, COS7 lysate, 635/667 nm fluorescence, primary screen (AID 1116); conditions: 635 nm fluorescence, higher = more signal
[10] = biological target: Alpha-bungarotoxin (Bungarus multicinctus) (UniProt P60615); assay: compounds binding labelled alpha-BTX control protein – biochemical, small-molecule microarray, Alexa647 label, 635/667 nm fluorescence, artefact control for SMM control protein annotation, profiling panel (AID 1117); conditions: alpha-BTX-A647 binding fluorescence, higher = more signal
Albumin (Bos taurus) = Albumin (Bos taurus) (UniProt P02769); assay: compounds binding labelled BSA control protein – biochemical, small-molecule microarray, Alexa647 label, 635/667 nm fluorescence, artefact control for SMM control protein annotation, profiling panel (AID 1118); conditions: BSA-A647 binding, fluorescence 635 nm, higher = more signal;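 note: score merges 667 nm emission intensity and signal-to-noise per printed compound spot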
[11] = probe aXIP binding to arrayed compounds – biochemical, NeuroSMM set, 635/667 nm fluorescence, primary screen (AID 1119); conditions: small-molecule microarray, higher = more signal, called active from +8 up or from −8 down;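 note: probe is the protein aXip251-270 applied at 1 µg/mL to compound-printed slides; binding of probe to printed compounds measured as 667 nm fluorescence plus signal to noise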
[12] = probe aNOTCH3 binding on compound microarray – biochemical, small-molecule microarray, 635/667 nm fluorescence, primary screen (AID 1120); conditions: higher = more signal;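 note: probe is a biotin-tagged antibody raised against NOTCH3 rather than NOTCH3 protein; score merges spot fluorescence near 667 nm with spot signal to noise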
[13] = probe aNOTCH2 binding on compound microarray – biochemical, small-molecule microarray, 635/667 nm fluorescence, primary screen (AID 1121); conditions: higher = more signal;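 note: score merges feature fluorescence read at 667 nm with its signal to noise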
[14] = biological target: Carbonic anhydrase 2 (Homo sapiens) (UniProt P00918); assay: compounds binding carbonic anhydrase 2 – biochemical, small-molecule microarray, Alexa647-labelled CAII, profiling panel (AID 1122); conditions: CAII-A647 binding fluorescence, higher = more signal
[15] = COS7 lysate on small-molecule microarray, probe aHis, 635 nm (AID 1123); conditions: COS7 cell lysate, fluorescence, higher = more signal;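 note: z-score combines 667nm fluorescence intensity with signal-to-noise per printed compound spot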
[16] = probe aLAP1 signal on lysate-treated microarray – cell lysate, small-molecule microarray, COS7 lysate, primary screen (AID 1124); conditions: probe aLAP1, fluorescence, higher = more signal;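 note: lysate comes from COS7 cells expressing LAP1 and is applied at 0.3 µg/mL; score merges spot fluorescence near 667 nm with signal-to-noise over triplicate slides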
Sam68 (KHDRBS1) = assay: compounds binding KHDRBS1 protein – biochemical, small-molecule microarray, 635 nm fluorescence, primary screen (AID 1125); conditions: higher = more signal;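 note: score merges 667 nm channel intensity with signal to noise over triplicate slides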
[17] = system: Chordin-like protein 2 (CHRDL2); assay: compounds binding chordin-like 2 – biochemical, small-molecule microarray, 635 nm fluorescence, primary screen (AID 1126); conditions: fluorescence 635 nm, higher = more signal;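 note: printed compound slides probed with Chrdl2 protein at 4 µg/mL for 1 h at 4 C; score merges 667 nm emission intensity with signal to noise over three replicate slides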
[18] = biological target: Concanavalin-A (Canavalia ensiformis) (UniProt P02866); assay: compounds binding concanavalin A lectin – biochemical, small-molecule microarray, Alexa647 label, 635 nm, artefact control for SMM control protein annotation, primary screen (AID 1127); conditions: ConA-A647 binding fluorescence, higher = more signal;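 note: z combines 667 nm emission intensity with signal-to-noise across three replicate slides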
Sequence of Concanavalin-A (Canavalia ensiformis) (P02866 whole entry, looked up): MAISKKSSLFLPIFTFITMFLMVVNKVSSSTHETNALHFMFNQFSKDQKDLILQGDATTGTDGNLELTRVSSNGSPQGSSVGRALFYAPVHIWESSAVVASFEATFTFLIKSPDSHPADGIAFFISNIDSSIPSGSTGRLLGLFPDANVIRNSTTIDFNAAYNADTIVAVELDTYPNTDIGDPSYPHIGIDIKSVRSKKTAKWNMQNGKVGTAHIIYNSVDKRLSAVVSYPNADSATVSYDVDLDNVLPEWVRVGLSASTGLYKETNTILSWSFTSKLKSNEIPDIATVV

Sequence of Alpha-bungarotoxin (Bungarus multicinctus) (P60615 whole entry, looked up): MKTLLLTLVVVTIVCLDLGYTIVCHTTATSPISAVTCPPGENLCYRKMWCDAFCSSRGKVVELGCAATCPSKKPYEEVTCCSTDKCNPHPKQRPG
Sequence of Torsin-1A-interacting protein 1 (Homo sapiens) (Q5JTV8 whole entry, looked up): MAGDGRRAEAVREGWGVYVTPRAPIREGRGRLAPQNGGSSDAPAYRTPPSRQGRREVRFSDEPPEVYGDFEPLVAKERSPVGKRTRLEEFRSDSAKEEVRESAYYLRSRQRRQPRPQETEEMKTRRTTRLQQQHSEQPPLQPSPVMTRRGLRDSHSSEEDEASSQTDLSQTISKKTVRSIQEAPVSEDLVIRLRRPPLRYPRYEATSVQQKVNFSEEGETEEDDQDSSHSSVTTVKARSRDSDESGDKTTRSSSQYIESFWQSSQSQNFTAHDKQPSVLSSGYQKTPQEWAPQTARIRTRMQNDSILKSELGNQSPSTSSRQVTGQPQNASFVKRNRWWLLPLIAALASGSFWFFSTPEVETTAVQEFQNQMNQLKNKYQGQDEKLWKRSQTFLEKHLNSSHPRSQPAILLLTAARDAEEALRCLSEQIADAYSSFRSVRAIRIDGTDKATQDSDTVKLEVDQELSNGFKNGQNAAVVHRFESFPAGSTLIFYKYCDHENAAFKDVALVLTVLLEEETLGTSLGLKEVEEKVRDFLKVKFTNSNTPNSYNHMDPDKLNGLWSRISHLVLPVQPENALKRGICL
Sequence of Albumin (Bos taurus) (P02769 whole entry, looked up): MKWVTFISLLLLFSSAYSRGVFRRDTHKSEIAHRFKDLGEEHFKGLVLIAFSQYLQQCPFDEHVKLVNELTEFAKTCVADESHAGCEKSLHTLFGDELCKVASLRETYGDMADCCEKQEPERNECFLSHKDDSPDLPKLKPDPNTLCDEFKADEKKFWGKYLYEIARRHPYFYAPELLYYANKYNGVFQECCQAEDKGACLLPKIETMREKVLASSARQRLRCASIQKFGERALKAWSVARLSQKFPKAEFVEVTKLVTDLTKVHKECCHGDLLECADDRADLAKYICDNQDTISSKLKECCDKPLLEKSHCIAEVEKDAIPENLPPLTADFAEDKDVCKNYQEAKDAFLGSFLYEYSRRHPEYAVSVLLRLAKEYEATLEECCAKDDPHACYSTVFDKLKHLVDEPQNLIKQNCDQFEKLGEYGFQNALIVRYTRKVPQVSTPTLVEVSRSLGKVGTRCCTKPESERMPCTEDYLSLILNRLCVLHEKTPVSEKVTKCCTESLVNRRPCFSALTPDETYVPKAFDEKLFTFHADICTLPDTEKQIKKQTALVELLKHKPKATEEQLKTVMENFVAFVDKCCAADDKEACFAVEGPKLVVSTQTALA
Sequence of Left-right determination factor 2 (Homo sapiens) (O00292 whole entry, looked up): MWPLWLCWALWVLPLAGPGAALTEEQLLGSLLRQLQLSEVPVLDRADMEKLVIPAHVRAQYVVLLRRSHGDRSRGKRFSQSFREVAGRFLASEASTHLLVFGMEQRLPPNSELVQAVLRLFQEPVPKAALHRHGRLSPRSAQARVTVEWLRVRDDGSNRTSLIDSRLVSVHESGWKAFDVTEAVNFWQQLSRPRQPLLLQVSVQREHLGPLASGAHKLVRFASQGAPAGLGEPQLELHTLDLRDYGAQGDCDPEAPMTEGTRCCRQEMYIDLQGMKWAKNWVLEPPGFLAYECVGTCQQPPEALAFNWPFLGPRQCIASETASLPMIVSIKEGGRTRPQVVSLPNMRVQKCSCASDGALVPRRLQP

Structure (SMILES) | composite z-score [1] | z-score [2] | composite z-score [3] | composite z-score [4] | composite z-score [5] | composite z-score [6] | composite z-score [7] | composite z-score [8] | composite z-score [9] | composite z-score [10] | composite z-score (Albumin (Bos taurus)) | composite Z-score [11] | composite z-score [12] | composite z-score [13] | composite z-score [14] | composite z-score [15] | composite z-score [16] | composite z-score (Sam68 (KHDRBS1)) | composite z-score [17] | composite z-score [18]
COc1ccc(CCNC(=O)[C@@H]2c3ccccc3C(=O)N(Cc3ccccc3C(F)(F)F)[C@H]2c2ccc(CO)cc2)cc1 | 1.47 | -1.2 | -1.27 | -0.22 | -0.181 | -0.0735 | -0.154 | -0.559 | 0.381 | -0.278 | -0.187 | 1.36 (inactive) | -0.246 | -0.0664 | 0.466 | 1.29 | 0.57 | 0.501 | -1.34 | -0.272
NC(=O)NCC#Cc1ccc2c(c1)[C@]1(C(=O)N2)[C@H](c2ccc(O)cc2)N2[C@H](c3ccccc3)[C@H](c3ccccc3)OC(=O)[C@H]2[C@@H]1C(=O)NC[C@H](O)c1ccccc1 | -0.631 | 0.918 | -1.67 | -0.699 | 0.827 | -0.219 | -0.276 | 0.241 | -0.243 | -2 | 0.233 | -0.539 (inactive) | -0.464 | -0.122 | -0.051 | 0.327 | 0.469 | -1.03 | -1.12 | -1.34
NCCCCCCNC(=O)[C@H]1C[C@H]2C(=O)N3CCC[C@H]3C(=O)N2[C@H]1c1ccc(O)cc1 | -0.0863 | 0.0433 | 0.55 | 0.192 | 0.102 | 0.15 | -0.0441 | -0.28 | 0.999 | 1.05 | 0.425 | 2.61 (inactive) | -0.0362 | -0.201 | 0.722 | 0.307 | 0.597 | 0.644 | 0.777 | 0.998
CCC[C@@H]1C[C@@]1(CCC)[C@@H](NC(=O)c1cccs1)c1ccc(Cl)cc1 | -0.364 | -2.05 | -2.42 | 0.883 | 0.881 | 0.0529 | 0.29 | 1.39 | -0.506 | -0.0153 | 0.259 | -0.222 (inactive) | -0.102 | -0.0617 | 0.247 | 0.855 | -0.199 | -0.0604 | -0.693 | -0.596
CC(C)CN1C(=O)[C@@]2(Cc3ccccc31)c1ccccc1C(=O)N(Cc1ccccc1)[C@H]2c1ccc(CO)cc1 | -0.587 | 0.15 | -0.757 | -0.361 | -0.195 | -0.096 | -0.206 | -0.175 | -0.845 | -0.0612 | 0.488 | 0.671 (inactive) | -0.197 | -0.138 | 0.441 | 0.179 | 0.254 | -1.72 | -1.03 | -0.616
O=C1N(CCS(=O)(=O)c2ccccc2)Cc2ccccc2C[C@@]12COC(c1ccc(OCCCO)cc1)=N2 | 1.08 | -2.31 | 0.906 | 0.303 | 0.87 | 0.0561 | -0.0858 | 0.618 | 1.56 | 2.33 | -0.0401 | 0.319 (inactive) | 0.384 | -0.0651 | 0.585 | 2.55 | 0.203 | 1.32 | 0.825 | 1.17
Cc1ccc(S[C@]2(C(=O)O)CC(=O)N(Cc3ccccc3C(F)(F)F)[C@@H]2c2ccc(CO)cc2)cc1 | 0.973 | 0.0788 | -0.587 | -0.317 | 0.228 | -0.176 | -0.138 | -0.321 | 0.914 | -0.115 | -0.283 | -0.612 (inactive) | -0.128 | -0.164 | 0.653 | 1.79 | -0.67 | -0.298 | -1.6 | -0.373
COCCCNC(=O)[C@@]1(Cc2ccccc2)COC(c2ccc(OCCCO)cc2)=N1 | 0.952 | -0.409 | -1.08 | 0.525 | 0.361 | 0.199 | 0.289 | -0.573 | 1.03 | 0.943 | 0.838 | 0.6 (inactive) | 0.0813 | -0.0307 | 0.739 | 3.02 | 0.77 | 1.31 | -0.554 | 0.825
COC(=O)[C@@]1(Cc2ccc(OC)cc2)[C@H]2c3cc(C(=O)N4CCCC4)n(CCc4ccc(O)c(OC)c4)c3C[C@H]2CN1C(=O)c1ccccc1 | 0.333 | -0.917 | -0.448 | 0.346 | 0.225 | 0.114 | 0.03 | 1.03 | 0.39 | 0.184 | 0.952 | 0.683 (inactive) | 0.23 | 0.12 | 0.742 | 2.28 | 0.191 | -0.295 | -0.508 | 0.173
O=C1O[C@H](c2ccccc2)[C@H](c2ccccc2)N2[C@H]1[C@@H](C(=O)N1CCN(c3ncccn3)CC1)[C@]1(C(=O)Nc3ccc(C#CCCO)cc31)[C@H]2c1ccc(OCCO)cc1 | 1.41 | -1.35 | 1.35 | 1.23 | -0.188 | 0.0614 | 0.0141 | 0.242 | 1.53 | 0.554 | 0.612 | 1.38 (inactive) | 0.255 | -0.0633 | 0.296 | 1.96 | 0.924 | 1.3 | 0.944 | 1.11
COC(=O)[C@@]1(Cc2ccc(OC)cc2)[C@H]2c3cc(C(=O)N(C)C)n(Cc4cc(F)c(F)c(F)c4)c3C[C@H]2CN1C(=O)c1ccccc1 | 1.43 | -2.04 | 0.159 | 2.29 | 1.17 | 0.225 | 0.75 | 1.73 | 1.19 | 1.86 | 0.895 | -0.37 (inactive) | 0.578 | 0.212 | 0.767 | 2.73 | 0.331 | 1.11 | -0.0554 | 1.13
